Compound activity from PubChem BioAssay.
Most compounds without a hit are left out; they make up all but 11% or so of the library.
ALDH1A1 block = qHTS Assay for Inhibitors of Aldehyde Dehydrogenase 1 (ALDH1A1). Aldehyde dehydrogenase 1A1 (Homo sapiens), P00352. Purified ALDH1A1, NADH fluorescence, propionaldehyde substrate. Potency, µM (series often up to 75.3 µM), actives largely listed as inhibitors. 220,000 tested, 7.3% active. AID 1030, 2008
PNC assembly inh = High Content Assay for Compounds that inhibit the Assembly of the Perinucleolar Compartment; PC3M PTB-GFP, PNC prevalence imaging, 16 h; hits give low values; activity change (PNC), negative = inhibition, % at 10 µM; 140,000 tested, 3.1% active;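 active = readout at or below -70, meaning at least 70% loss of cells showing the perinucleolar compartment, a nuclear body marking cancer cells; inconclusive = readout between -30 and a set limit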
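PC3M cells stably expressing PTB-GFP, 750–1000 cells/well, treated 16 h at 37 °C with compound (23 nl of library stock), in duplicate. After paraformaldehyde fixation and Hoechst stain, imaged at 20x; PNC prevalence scored by image analysis.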
HPGD block = qHTS Assay for Inhibitors of HPGD (15-Hydroxyprostaglandin Dehydrogenase). 15-hydroxyprostaglandin dehydrogenase [NAD(+)] (Homo sapiens), P15428. purified HPGD, NADH fluorescence kinetic, PGE2 substrate. Potency, µM, usual class: inhibitors. 150,000 tested, 4.3% active
Target sequence (P15428 whole entry, looked up): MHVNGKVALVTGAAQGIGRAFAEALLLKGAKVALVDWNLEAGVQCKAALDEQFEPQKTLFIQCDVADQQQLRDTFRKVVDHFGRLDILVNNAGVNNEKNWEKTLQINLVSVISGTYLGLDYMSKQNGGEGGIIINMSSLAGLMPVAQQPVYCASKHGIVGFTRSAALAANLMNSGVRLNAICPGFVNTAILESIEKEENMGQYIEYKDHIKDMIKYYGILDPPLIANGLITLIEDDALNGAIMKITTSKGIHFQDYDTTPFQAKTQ
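20 nM HPGD preincubated 15 min at room temperature with compound in 50 mM Tris-HCl pH 8, 0.01% Tween 20. Started with 1 mM NAD+ and 30 uM prostaglandin E2; NADH fluorescence (360/450 nm) read 5 times over 30-s intervals, last minus first.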
A number is an active result; – = inactive; ? = inconclusive; · = no result given; ! = repeats disagree; [ ] = dose if it differs, or a comment. Unless noted, calls come from the whole dose curve; as a rule, active = well fitted inhibition curve with a large enough effect (not every such curve was filed as active); inconclusive = small, poorly fitted or top-dose-only effect, or another doubt; inactive = no such curve, though single readings can be large or run the other way.

SMILES	ALDH1A1 block	PNC assembly inh	HPGD block
CCC1(c2ccccc2)CCC(=O)NC1=O (configuration not stated)	–	·	–
CSC1=NP(=S)(SC)N2CCCC2=C1C#N (configuration not stated)	–	–	–
O=[N+]([O-])c1cccc(C2N3CCCN23)c1 (configuration not stated)	–	·	·
O=c1[nH]c(=S)n(C2CC2)c(O)c1/C=N/Nc1ccccc1	3.16µM	–	–
Cc1cc(SCc2sc(-c3ccc(C(F)(F)F)c(F)c3)nc2C)ccc1OCC(=O)O	?	·	10µM
ClP(Cl)(Cl)(Cl)Cl	·	·	–
COc1cc(CC2C(=O)N(C)C(=O)N(C)C2=O)ccc1OCc1ccccc1	?	?	–
CC(C)N1CCN(Cc2ccccc2C(F)(F)F)CC1CCO (configuration not stated)	–	·	·
CCCN(CCC)[C@@H]1CCc2c(OC)cccc2[C@@H]1C	–	·	–
Cc1ccccc1-n1c(O)c(/C=C2/C(c3ccccc3)=Nc3ccccc32)c(=O)[nH]c1=O	?	?	28.2µM
Cc1cc(OC(=O)c2ccco2)c2c3c(c(=O)oc2c1)CCC3	10µM	–	·
[N-]=[N+]=NCC(=O)c1c[nH]c(=O)[nH]c1=O	–[13.5 µM]	·	–
Cc1cc(OCCCC(=O)NCc2cccs2)ccc1Cl	–	?	–
CCN(CCNc1ccc([N+](=O)[O-])c2cccnc12)S(=O)(=O)c1ccccc1	–	–	·
O=C1CN=C(c2ccccc2)c2ccccc2N1Cc1ccc(C(F)(F)F)cc1	–	–	–
Cc1ccc(N2C(=O)NC(=O)C3(Cc4ccccc4N4CCN(c5ccccc5)CC43)C2=O)cc1 (configuration not stated)	22.4µM	–	·
C=CCOC(=O)COc1cc(C)cc2oc(=O)c3c(c12)CCC3	?	–	?
Cn1cc(C(=O)c2ccccc2)c2ccccc21	–	–	–
Cc1cc(OCc2ccc([N+](=O)[O-])cc2)c2c3c(c(=O)oc2c1)CCCC3	28µM	–	?
CN(C)c1ccc(P(=S)(N(C)C)N(C)C)cc1	?	?	–
C=CCN1C[C@H](C)N([C@@H](c2ccccc2)c2ccc(C(=O)N(CC)CC)cc2)C[C@H]1C	–	·	?
Cc1cccc(N2C(=O)NC(=O)/C(=C/c3cc4c(cc3[N+](=O)[O-])OCO4)C2=O)c1	–	·	·
CC(=O)OC1CC2C(C)(C)C(=O)C=C[C@]2(C)C2CC[C@]3(C)C(=CC(=O)OC3c3ccoc3)[C@]12C (some centres not stated)	–	·	–
CC(C)(C)c1ccc(O)c(C[N+](C)(C)C)c1	–[13.5 µM]	·	–
N#CCc1ccccc1	–	·	–
SMILES	ALDH1A1 block	PNC assembly inh	HPGD block
O=C1NC(=O)N(Cc2cccs2)C(=O)/C1=C/c1ccc(N2CCOCC2)cc1	7.1µM	·	·
O=C1NC(=O)C(=Cc2ccc(-c3cc(Cl)ccc3[N+](=O)[O-])o2)C(=O)N1	22.4µM	·	·
CCN1C[C@]2(C)CC[C@H](O)[C@@]34[C@@H]5C[C@@H]6[C@@H](OC)C[C@@](O)(C5[C@H]6O)[C@@H](C[C@@H]23)[C@@H]14	–	·	–
O=C1NC(=O)N(Cc2ccccc2Cl)C(=O)/C1=C/N1CCOCC1	–	–	–
CCCCC/C=C\C/C=C\C/C=C\C/C=C\CCCC(=O)OC(CO)CO	22.4µM!	·	28.2µM!
COP(=O)(OC)c1nc(-c2cccc3ccccc23)oc1N1CCOCC1	?	–	?
CN(C)/C=c1\sc2c(C#N)cc(C(=O)c3ccc(Br)cc3)n2c1=O	2µM	–	–
C[C@@H](N)[C@@H](O)c1ccc(O)c(O)c1	–	·	·
CC1CC(C)C(=O)[C@H](C(O)CC2CC(=O)NC(=O)C2)C1 (some centres not stated)	–	·	–
O=C(Oc1ccccc1)N1CCC2(CC1)CN(Cc1ccncc1)C2	?	·	–
O=C(O)/C=C\C(=O)Nc1ccc(Oc2ccc(Br)cc2)cc1	1.41µM	·	·
Cc1[nH]nc2c1C1(CCC3(CC1)OCCO3)C(C#N)=C(N)O2	?	–	–
CC(C)CCNC(=O)Cn1c(=O)oc2cc(S(=O)(=O)N3CCc4ccccc43)ccc21	?	?	–
CN1C(=O)C(Cc2c[nH]c3ccccc23)C(=O)N(C)C1=O	14.1µM	–	?
O=c1c(O)c(-c2ccc(O)c(O)c2)oc2cc(O)cc(O)c12	13µM!	·	20µM!
Nc1nc2[nH]c(=O)cnc2c(=O)[nH]1	?	·	–
CC(=O)O[C@H]1CC[C@@]2(C)C(=CC[C@@H]3[C@H]2CC[C@]2(C)C(=O)CC[C@H]32)C1	–	·	–
O=C(O)/C=C\CO	–	·	–
O=Cc1cn(Cc2ccccc2[N+](=O)[O-])c2ccccc12	1.26µM	–	–
C=C1CC2C(CC[C@]3(C)C(=O)CCC23)[C@]2(C)C=CC(=O)C=C12 (some centres not stated)	28.2µM	·	–
CN1C(=O)CCS(=O)(=O)[C@@H]1c1ccc(Cl)cc1	–	·	–
COP(=O)(OC)c1nc(-c2cccc3ccccc23)oc1NCCc1ccccc1	?	-91.4	?
Cc1c(C=O)c2ccccc2n1Cc1ccc(F)cc1	–	·	·
CCCCC/C=C\C/C=C\CCCCCCCC(=O)NCCO	–	·	–
C=CCn1c(O)c(/C(CC)=N/NC(=S)Nc2ccccc2)c(=O)[nH]c1=O	17.8µM	·	·
SMILES	ALDH1A1 block	PNC assembly inh	HPGD block
CC(C)N1CC=C(c2c[nH]c3ccccc23)CC1	–	–	–
CCN1C(=O)C(=C2C=C(C)OC(C)=C2)C(=O)N(CC)C1=S	–	·	·
O=C1CN=C(c2ccccc2)c2cc(Br)ccc2N1Cc1cc(=O)n2ccccc2n1	?	-88	–
Cc1cc(C)cc(OP(=O)(Oc2cc(C)cc(C)c2)Oc2cc(C)cc(C)c2)c1	?	·	–
c1ccoc1	–	·	–
COC1=CC(=O)O[C@@H](/C=C/c2ccc3c(c2)OCO3)C1	25.1µM	·	–
O=C(CSc1nnnn1-c1ccccc1)Nc1ccc(N2CCOCC2)c(Cl)c1	2.24µM	–	–
CNC1[C@@H](O)C(OC2C(N)C[C@H](N)[C@@H](O[C@@H]3OC(C(C)O)C(O)C(O)C3N)C2O)OC[C@]1(C)O (some centres not stated)	–	·	–
CC(C)C/C(=N/O)c1c[nH]c2ccccc12	–	–	–
CCOC(=O)CN1C(=O)CC(C[C@@H](O)C2C[C@@H](C)C[C@H](C)C2=O)CC1=O (some centres not stated)	–	·	·
CCN1C[C@]2(C)CC[C@H](O)[C@@]34C5C[C@@H]6[C@@H](OC)C[C@@](O)(C5[C@H]6O)[C@@H](CC23)[C@@H]14 (some centres not stated)	–	·	–
Oc1cccc(Cl)c1	–	·	–
COc1cc2c(cc1OC)[C@]13CCN4CC5=CCOC6CC(=O)N2[C@@H]1[C@@H]6C5C[C@@H]43 (some centres not stated)	–	·	–
CC(=O)N1CC[N+](C)(C)CC1	–	·	–
